Our source for the residual activity values is ChEMBL document CHEMBL2218924, “A broad activity screen in support of a chemogenomic map for kinase signalling research and drug discovery” (Biochem J, 2013).

For assay [1], the target named is T1, Rhodopsin kinase GRK7 (Homo sapiens) (UniProt Q8WTQ7).
T1 sequence (whole entry): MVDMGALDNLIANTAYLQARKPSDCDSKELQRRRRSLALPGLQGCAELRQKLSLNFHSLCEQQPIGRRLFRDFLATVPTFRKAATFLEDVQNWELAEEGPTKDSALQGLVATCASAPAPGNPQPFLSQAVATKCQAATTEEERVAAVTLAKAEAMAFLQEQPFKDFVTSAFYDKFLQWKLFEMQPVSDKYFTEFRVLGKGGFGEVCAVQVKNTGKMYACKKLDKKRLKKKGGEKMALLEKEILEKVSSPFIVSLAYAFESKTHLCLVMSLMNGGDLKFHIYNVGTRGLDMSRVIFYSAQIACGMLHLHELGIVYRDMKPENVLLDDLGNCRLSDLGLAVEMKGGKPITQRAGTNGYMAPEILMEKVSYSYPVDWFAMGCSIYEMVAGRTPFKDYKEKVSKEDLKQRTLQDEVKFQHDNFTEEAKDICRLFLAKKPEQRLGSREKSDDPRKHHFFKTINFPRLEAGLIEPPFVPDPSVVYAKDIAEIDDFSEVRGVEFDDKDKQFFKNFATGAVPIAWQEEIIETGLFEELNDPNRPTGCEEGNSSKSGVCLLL
Conditions: at 10 µM.

For assay [2], the target named is Glycogen synthase kinase-3 alpha (Homo sapiens) (UniProt P49840). Conditions: at 1 µM.
The target is the same in assay [3]. Conditions: at 10 µM.
The target in assay [4] is Glycogen synthase kinase-3 beta (Homo sapiens) (UniProt P49841). The note with it: at 1 µM.
For assay [5] the target is unchanged. The note with it: at 10 µM.
Assay [6] addresses Homeodomain-interacting protein kinase 1 (Homo sapiens) (UniProt Q86Z02). Conditions: at 1 µM.
For assay [7] the target is unchanged. The note with it: at 10 µM.
Assay [8] has as its target Homeodomain-interacting protein kinase 2 (Homo sapiens) (UniProt Q9H2X6). Conditions: at 1 µM.
The target is the same in assay [9]. The note with it: at 10 µM.
In assay [10] the target is Homeodomain-interacting protein kinase 3 (Homo sapiens) (UniProt Q9H422). The note with it: at 1 µM.
Assay [11] shares this target. The note with it: at 10 µM.
Assay [12] concerns the target T2, Serine/threonine-protein kinase haspin (Homo sapiens) (UniProt Q8TF76).
T2 sequence (whole entry): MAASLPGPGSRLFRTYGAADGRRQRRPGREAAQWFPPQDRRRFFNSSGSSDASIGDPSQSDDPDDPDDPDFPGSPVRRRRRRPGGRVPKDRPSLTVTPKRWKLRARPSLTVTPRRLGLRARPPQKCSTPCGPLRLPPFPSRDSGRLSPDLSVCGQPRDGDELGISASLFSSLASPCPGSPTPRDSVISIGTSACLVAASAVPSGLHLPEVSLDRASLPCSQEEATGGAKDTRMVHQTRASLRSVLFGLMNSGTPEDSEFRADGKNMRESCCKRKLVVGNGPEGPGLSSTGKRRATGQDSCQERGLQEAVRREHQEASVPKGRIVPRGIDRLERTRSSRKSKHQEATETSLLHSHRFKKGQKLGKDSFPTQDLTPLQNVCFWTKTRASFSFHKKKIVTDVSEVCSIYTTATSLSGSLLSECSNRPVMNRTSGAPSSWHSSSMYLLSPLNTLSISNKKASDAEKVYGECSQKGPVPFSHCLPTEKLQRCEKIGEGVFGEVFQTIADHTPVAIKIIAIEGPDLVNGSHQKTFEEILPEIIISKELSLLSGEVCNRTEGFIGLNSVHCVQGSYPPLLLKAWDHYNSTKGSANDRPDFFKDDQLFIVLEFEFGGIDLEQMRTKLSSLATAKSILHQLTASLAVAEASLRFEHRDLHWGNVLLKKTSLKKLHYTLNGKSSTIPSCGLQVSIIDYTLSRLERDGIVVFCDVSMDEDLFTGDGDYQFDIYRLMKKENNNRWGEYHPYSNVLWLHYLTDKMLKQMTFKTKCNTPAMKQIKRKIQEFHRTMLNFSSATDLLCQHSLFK
Conditions: at 1 µM.

For assay [13], the target named is T2, Serine/threonine-protein kinase haspin (Homo sapiens). The note with it: at 10 µM.
Assay [14] deals with Tyrosine-protein kinase HCK (Homo sapiens) (UniProt P08631). Conditions: at 1 µM.
Assay [15] has the same target. Conditions: at 10 µM.
The target is the same in assay [16]. The note with it: at 1 µM. The source holds these as a separate data set.
The target is the same in assay [17]. The note with it: at 10 µM. The source holds these as a separate data set.
Assay [18] concerns the target Insulin-like growth factor 1 receptor (Homo sapiens) (UniProt P08069). The note with it: at 1 µM.
Assay [19] has the same target. The note with it: at 10 µM.
The target of assay [20] is T3, Protein kinase C zeta type (Homo sapiens) (UniProt Q05513).
T3 sequence (whole entry): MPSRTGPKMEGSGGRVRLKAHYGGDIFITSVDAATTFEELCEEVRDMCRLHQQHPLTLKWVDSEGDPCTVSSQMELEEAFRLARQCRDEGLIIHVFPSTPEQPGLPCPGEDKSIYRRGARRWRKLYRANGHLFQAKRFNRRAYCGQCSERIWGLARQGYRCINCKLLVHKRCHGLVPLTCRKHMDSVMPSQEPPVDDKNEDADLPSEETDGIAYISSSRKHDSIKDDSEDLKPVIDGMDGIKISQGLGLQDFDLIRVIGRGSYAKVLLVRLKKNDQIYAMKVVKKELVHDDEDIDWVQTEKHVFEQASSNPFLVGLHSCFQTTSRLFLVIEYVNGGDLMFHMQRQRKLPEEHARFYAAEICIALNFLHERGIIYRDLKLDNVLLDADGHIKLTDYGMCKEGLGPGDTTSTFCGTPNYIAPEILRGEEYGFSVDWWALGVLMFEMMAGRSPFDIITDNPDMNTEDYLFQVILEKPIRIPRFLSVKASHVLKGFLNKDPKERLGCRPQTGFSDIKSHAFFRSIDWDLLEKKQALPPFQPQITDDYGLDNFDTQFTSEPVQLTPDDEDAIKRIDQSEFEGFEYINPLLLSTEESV
The note with it: at 10 µM.

Sequence of Homeodomain-interacting protein kinase 3 (Homo sapiens) (Q9H422 whole entry, looked up): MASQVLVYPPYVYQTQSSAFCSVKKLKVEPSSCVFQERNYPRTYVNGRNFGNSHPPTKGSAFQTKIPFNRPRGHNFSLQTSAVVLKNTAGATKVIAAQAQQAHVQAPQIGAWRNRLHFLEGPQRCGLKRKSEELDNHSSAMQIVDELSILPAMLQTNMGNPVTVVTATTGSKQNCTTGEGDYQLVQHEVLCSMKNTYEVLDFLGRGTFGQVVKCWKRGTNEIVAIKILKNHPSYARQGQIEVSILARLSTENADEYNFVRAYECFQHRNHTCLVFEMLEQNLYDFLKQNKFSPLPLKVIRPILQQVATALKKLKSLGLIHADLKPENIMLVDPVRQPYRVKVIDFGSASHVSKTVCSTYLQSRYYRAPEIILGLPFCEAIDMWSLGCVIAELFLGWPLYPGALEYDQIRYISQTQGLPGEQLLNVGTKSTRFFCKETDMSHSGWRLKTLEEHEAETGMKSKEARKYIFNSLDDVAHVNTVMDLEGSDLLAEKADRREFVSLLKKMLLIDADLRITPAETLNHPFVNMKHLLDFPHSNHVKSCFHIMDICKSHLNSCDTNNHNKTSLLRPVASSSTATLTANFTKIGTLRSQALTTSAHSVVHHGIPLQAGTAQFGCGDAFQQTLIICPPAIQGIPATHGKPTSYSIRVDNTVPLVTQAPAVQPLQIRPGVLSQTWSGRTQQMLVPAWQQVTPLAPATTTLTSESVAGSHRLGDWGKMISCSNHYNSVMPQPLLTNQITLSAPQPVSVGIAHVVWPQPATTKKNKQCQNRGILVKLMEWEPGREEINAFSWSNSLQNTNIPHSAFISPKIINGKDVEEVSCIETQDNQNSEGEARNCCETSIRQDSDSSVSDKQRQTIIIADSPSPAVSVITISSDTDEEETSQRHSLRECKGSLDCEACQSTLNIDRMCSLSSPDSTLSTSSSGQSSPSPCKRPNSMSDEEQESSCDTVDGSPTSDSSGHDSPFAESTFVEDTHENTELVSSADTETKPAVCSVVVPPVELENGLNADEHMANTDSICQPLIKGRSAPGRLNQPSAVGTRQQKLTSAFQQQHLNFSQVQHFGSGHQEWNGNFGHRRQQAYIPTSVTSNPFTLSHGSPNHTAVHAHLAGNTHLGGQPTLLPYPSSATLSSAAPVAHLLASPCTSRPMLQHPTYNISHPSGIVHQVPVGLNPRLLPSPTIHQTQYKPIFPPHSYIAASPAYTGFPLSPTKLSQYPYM
Sequence of Homeodomain-interacting protein kinase 2 (Homo sapiens) (Q9H2X6 whole entry, looked up): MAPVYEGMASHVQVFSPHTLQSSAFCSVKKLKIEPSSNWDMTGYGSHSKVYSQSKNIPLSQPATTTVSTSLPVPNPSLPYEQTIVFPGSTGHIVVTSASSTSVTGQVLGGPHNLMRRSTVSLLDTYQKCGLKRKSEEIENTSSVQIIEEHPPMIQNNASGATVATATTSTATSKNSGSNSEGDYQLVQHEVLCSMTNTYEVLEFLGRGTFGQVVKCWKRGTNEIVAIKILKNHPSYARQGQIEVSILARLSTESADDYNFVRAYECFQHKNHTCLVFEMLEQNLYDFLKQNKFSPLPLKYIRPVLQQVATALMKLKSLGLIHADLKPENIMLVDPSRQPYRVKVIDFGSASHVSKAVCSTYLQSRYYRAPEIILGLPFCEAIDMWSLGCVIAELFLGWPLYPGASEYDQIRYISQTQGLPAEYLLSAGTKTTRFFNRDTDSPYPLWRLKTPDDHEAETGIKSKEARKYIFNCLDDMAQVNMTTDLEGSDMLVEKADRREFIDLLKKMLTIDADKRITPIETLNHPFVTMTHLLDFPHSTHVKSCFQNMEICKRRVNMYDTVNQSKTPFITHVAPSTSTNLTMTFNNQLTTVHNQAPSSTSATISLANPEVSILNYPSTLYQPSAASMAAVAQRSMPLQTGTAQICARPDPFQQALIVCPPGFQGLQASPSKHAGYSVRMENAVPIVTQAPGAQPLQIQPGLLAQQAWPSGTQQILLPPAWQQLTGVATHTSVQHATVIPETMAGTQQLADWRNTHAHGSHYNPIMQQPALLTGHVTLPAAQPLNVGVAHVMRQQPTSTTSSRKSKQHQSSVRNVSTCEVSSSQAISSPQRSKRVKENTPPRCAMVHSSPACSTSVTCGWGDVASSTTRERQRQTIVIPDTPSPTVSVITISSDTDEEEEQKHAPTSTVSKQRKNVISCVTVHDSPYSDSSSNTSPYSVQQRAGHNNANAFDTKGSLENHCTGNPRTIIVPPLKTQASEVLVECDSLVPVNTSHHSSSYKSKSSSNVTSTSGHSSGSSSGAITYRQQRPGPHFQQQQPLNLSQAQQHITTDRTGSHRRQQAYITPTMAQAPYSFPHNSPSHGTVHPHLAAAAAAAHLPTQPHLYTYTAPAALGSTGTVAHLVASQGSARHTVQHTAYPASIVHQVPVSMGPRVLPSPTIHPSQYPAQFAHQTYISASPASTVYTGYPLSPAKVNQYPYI
Sequence of Homeodomain-interacting protein kinase 1 (Homo sapiens) (Q86Z02 whole entry, looked up): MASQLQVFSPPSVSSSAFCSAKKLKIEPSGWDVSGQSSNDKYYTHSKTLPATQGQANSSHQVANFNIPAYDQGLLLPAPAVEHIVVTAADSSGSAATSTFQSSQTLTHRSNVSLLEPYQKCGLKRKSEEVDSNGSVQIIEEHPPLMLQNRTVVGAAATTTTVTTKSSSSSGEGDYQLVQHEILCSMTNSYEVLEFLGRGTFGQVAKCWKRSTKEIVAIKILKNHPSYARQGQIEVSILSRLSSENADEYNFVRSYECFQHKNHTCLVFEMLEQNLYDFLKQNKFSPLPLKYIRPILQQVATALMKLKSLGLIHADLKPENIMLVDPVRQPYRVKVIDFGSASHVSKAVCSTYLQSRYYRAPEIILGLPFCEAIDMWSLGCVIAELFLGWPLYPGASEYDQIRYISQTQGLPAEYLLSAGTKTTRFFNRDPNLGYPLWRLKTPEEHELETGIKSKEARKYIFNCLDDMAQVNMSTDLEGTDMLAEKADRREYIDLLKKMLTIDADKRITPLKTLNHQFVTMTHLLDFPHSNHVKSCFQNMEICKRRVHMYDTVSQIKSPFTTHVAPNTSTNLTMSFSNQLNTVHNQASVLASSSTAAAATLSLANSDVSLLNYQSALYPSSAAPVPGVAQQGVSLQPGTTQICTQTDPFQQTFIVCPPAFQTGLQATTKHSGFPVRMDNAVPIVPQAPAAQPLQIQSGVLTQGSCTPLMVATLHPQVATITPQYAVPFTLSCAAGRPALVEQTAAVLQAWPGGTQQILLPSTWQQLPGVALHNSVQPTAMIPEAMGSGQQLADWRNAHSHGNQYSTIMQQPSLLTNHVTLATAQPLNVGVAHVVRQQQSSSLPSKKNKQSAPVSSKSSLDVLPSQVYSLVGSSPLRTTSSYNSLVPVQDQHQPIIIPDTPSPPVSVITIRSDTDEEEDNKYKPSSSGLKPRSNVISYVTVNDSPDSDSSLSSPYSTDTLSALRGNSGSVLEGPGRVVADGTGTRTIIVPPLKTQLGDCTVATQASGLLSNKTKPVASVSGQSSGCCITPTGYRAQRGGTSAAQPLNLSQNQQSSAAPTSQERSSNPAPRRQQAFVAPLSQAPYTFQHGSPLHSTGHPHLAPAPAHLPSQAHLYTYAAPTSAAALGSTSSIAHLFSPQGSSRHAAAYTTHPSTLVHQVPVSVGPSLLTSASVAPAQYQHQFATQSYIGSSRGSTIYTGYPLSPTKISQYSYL
Sequence of Glycogen synthase kinase-3 beta (Homo sapiens) (P49841 whole entry, looked up): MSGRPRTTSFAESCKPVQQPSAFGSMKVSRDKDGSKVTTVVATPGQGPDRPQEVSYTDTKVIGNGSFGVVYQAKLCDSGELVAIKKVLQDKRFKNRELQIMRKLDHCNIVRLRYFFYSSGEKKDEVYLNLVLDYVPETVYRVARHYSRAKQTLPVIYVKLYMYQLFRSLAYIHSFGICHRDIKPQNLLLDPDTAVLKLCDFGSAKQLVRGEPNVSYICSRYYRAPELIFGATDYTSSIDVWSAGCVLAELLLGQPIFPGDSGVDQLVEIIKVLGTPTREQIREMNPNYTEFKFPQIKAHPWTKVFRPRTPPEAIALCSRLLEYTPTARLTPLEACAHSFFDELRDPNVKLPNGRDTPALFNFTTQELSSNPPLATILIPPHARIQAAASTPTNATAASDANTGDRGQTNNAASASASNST
Sequence of Tyrosine-protein kinase HCK (Homo sapiens) (P08631 2-526 limits assumed): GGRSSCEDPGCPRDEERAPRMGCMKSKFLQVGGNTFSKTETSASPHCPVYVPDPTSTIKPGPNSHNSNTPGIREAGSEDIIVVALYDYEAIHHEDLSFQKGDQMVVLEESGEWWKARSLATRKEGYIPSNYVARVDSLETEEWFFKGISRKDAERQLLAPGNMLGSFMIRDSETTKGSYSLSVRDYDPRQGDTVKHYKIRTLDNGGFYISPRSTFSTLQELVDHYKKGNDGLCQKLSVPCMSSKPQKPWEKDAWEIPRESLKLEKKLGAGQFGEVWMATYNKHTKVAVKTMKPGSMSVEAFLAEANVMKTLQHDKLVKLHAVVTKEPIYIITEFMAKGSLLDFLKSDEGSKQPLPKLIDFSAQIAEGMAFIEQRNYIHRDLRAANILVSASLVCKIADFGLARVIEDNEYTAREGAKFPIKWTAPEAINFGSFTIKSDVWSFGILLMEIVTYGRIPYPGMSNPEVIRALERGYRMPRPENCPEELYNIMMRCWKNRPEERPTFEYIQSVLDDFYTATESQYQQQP
Sequence of Glycogen synthase kinase-3 alpha (Homo sapiens) (P49840 2-483 limits assumed): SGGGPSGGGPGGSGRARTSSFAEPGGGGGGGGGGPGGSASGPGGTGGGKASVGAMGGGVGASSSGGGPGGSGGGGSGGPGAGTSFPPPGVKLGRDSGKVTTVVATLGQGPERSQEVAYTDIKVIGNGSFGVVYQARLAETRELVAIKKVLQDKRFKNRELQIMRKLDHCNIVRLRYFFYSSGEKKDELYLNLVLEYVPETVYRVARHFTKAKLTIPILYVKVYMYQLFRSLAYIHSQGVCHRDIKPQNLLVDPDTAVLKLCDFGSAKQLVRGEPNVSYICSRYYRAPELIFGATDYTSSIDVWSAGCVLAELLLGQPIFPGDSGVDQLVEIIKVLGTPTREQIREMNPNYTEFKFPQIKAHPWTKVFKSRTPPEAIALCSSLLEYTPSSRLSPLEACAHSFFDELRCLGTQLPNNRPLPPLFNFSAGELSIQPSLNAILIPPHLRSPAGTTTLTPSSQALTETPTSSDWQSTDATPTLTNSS

The residual activity is the signal under treatment as a percentage of the control signal. On to `COc1ccc(S(=O)(=O)N(CCO)c2ccccc2CN(C)C/C=C/c2ccc(Cl)cc2)cc1`, for which the residual activity in assay [1] worked out at 85%; in [2], 100%; in assay [3] it was 103%; in [4] it was 123%; in assay [5], 121%; in assay [6] it was 112%. Moreover, the residual activity is 93% in [7]; 103% in assay [8]; 94% in assay [9]; 103% in assay [10]; 102% in assay [11]; 82% in assay [12]. Also, the residual activity in assay [13] came out at 49%; in assay [14] it was 87%; in [15] it was 45%; in assay [16] it was 98%; in assay [17], 90%; in assay [18], 121%. Also, in [19], the residual activity turned out to be 114%.
Take `O=C(Nc1cccc(Nc2nccc(Nc3cccc(C(F)(F)F)c3)n2)c1)C1CC1`: the residual activity was 88% in [1]; 94% in assay [2]; 67% in assay [3]; 79% in assay [4]; 104% in assay [5]; 96% in [6]. In addition, the residual activity amounted to 102% in assay [7]; 93% in assay [8]; 89% in assay [9]; 103% in assay [10]; 103% in assay [11]; 71% in assay [12]. The residual activity in assay [13] worked out at 32%; in assay [14], 42%; in assay [15] it was 7%; in assay [16], 78%; in assay [17] it was 78%; in assay [18] it was 51%. Moreover, the residual activity in assay [19] stood at 6%; in assay [20] it was 116%.
Regarding `COc1ccc(C(=O)Nc2sc3c(c2C(N)=O)CCCC3)cc1OC`, the residual activity in assay [1] worked out at 81%; in [2], 121%; in [3], 105%; in assay [4], 81%; in assay [5], 99%; in [6], 99%. Moreover, the residual activity in assay [7] was 105%; in assay [8], 99%; in assay [9] it was 96%; in [10] it was 94%; in assay [11] it was 97%; in assay [12], 109%. The residual activity is 93% in [13]; 66% in assay [14]; 70% in assay [15]; 95% in assay [16]; 94% in [17]; 115% in assay [18]. The residual activity in assay [19] was 74%; in assay [20] it was 109%.
In the case of `O=C(O)c1ccc2c3c1cccc3c(=O)n1c3ccccc3nc21`, the residual activity in assay [1] worked out at 80%; in [2] it was 98%; in assay [3], 35%; in assay [4] it was 98%; in assay [5], 41%; in assay [6], 104%. For the same compound, the residual activity is 69% in [7]; 70% in assay [8]; 24% in [9]; 101% in assay [10]; 48% in [11]; 91% in assay [12]. Besides, the residual activity was determined as 92% in assay [13]; 102% in assay [14]; 81% in assay [15]; 104% in assay [16]; 95% in assay [17]; 68% in assay [18]. For the same compound, the results for the residual activity in [19] and in [20] were 74% and 95%, respectively.
On to `Cc1nc(-c2ccccc2)c(-c2ccncc2)o1`, for which the residual activity was found to be 103% in assay [1]; 92% in [2]; 85% in assay [3]; 111% in assay [4]; 78% in [5]; 107% in assay [6]. Moreover, the residual activity in assay [7] amounted to 102%; in assay [8], 94%; in assay [9] it was 77%; in assay [10], 97%; in [11] it was 103%; in assay [12] it was 94%. Further, the residual activity in [13] was determined as 35%; in [14], 24%; in [15] it was 20%; in assay [16], 96%; in assay [17] it was 91%; in [18] it was 94%. Moreover, the values for the residual activity in [19] and in assay [20] were 128% and 112%, respectively.
Take `Cn1nc2c3c(cccc31)C(=O)c1ccccc1-2`: the residual activity in [1] was 81%; in assay [2], 86%; in assay [3], 74%; in assay [4], 108%; in assay [5], 107%; in assay [6], 105%. Moreover, the residual activity in assay [7] stood at 96%; in assay [8], 79%; in assay [9], 36%; in [10], 90%; in assay [11] it was 90%; in assay [12], 41%. For the same compound, the residual activity was 2% in [13]; 72% in assay [14]; 53% in assay [15]; 96% in [16]; 92% in assay [17]; 111% in [18]. Moreover, the residual activity in [19] and in assay [20] was 106% throughout.
For the compound `CCOc1cc2ncnc(Nc3cccc(Br)c3)c2cc1OCC`, the residual activity in assay [1] was 91%; in assay [2], 109%; in assay [3], 115%; in [4], 89%; in assay [5], 52%; in [6], 103%. Moreover, the residual activity in assay [7] amounted to 99%; in assay [8], 100%; in [9], 91%; in assay [10], 93%; in assay [11], 92%; in assay [12], 97%. In addition, the residual activity in assay [13] is 66%; in [14], 34%; in [15] it was 6%; in assay [16] it was 17%; in [17] it was 4%; in [18] it was 89%. Besides, the residual activity in assay [19] was 106%; in [20], 69%.
